# Data taken from PubChem BioAssay AID1440 (NMMLSC, 2008).
# In all, about 220,000 compounds went through this assay and fewer than 10 were called active. Roughly 92% stayed inconclusive and do not appear here. How the calls were made is not given here. A selection follows.
# Molecular target: Guanine nucleotide-binding protein G(o) subunit alpha (Homo sapiens) + Regulator of G-protein signaling 19 (Homo sapiens) (UniProt P09471+P49795)
# Assay: modulators of human RGS19-Gαo interaction – biochemical, multiplexed bead flow cytometry (AID 1440);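 further: fluorescent Galpha o activated by aluminum fluoride binding bead-coupled RGS19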
# Settings: RGS19-Galphao binding, at 10 µM
# Sequence of Guanine nucleotide-binding protein G(o) subunit alpha (Homo sapiens) + Regulator of G-protein signaling 19 (Homo sapiens) (P09471 whole entry, looked up): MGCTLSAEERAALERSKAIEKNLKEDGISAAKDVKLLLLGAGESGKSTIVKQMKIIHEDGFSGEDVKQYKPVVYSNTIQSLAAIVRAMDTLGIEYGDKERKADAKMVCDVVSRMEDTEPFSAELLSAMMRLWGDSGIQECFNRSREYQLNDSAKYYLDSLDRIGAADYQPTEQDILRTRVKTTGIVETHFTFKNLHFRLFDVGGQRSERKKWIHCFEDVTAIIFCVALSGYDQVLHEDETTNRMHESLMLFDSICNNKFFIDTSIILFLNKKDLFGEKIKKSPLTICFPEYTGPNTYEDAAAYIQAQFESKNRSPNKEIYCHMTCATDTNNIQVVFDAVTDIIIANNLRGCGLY
# Sequence of Guanine nucleotide-binding protein G(o) subunit alpha (Homo sapiens) + Regulator of G-protein signaling 19 (Homo sapiens) (P49795 whole entry, looked up): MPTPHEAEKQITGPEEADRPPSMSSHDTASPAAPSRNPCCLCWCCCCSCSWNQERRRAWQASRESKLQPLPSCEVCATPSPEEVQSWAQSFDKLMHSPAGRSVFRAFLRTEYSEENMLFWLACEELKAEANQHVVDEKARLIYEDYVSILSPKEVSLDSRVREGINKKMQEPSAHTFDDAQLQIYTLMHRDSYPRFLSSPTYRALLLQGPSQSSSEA
row,Compound,binding response (% of control)
1,COC(/C=C/Nc1ccc(C)cc1)=C(C#N)C#N,71.7%
2,COc1ccccc1/C=C/C(=O)OCC(=O)c1c(N)n(C)c(=O)n(C)c1=O,109%
3,CCN(CC(=O)Nc1ccccc1OC)C(=O)C1CC2C=CC1C2 (stereo not drawn),180%
4,CCN(CC)C(=O)c1sc(NC(=O)c2cccnc2)c(C(=O)OC)c1C,128%
5,CN1C(=O)C2(N=c3ccccc3=N2)c2ccccc21,103%
6,CS(=O)(=O)N1CCN(C(=O)c2cc(-c3cccs3)nc3ccccc23)CC1,103%
7,O=C(O)c1cc(-c2ccccn2)n[nH]1,106%
8,Cc1cc(C)cc(-n2c(C)c3c(C)nnc(C)c3c2C)c1,121%
9,OC1C2(Cc3ccccc3)CN3CCN(C2)CC1(Cc1ccccc1)C3 (stereo not drawn),71.2%
10,COc1cc(S(=O)(=O)NCCc2ccc3c(c2)OCO3)ccc1-n1cnnn1,25.7%
11,COC(=O)c1ccccc1OC(=O)c1ccc(Br)o1,102%
12,CC(C)CNC(=O)COC(=O)c1ccc(Cl)c(S(N)(=O)=O)c1,107%
13,O=C(Nc1ccccc1N1CCOCC1)c1cccc([N+](=O)[O-])c1,123%
14,O=C(Nc1cccc(-c2cnc3ccccc3n2)c1)c1ccco1,147%
15,COc1ccccc1N(C(C)=O)C1SC(=O)N(c2ccccc2)C1=O (stereo not drawn),70.1%
16,CCOC(=O)N1CCN(C(=O)CCNS(=O)(=O)c2cc(Br)cnc2N)CC1,93.9%
17,Cc1ccc(S(=O)(=O)N(Cc2ccccc2)Cc2ccco2)cc1,92.7%
18,COc1cc(/C=N/NC(=O)Cc2ccccc2)ccc1Oc1ccc([N+](=O)[O-])cc1[N+](=O)[O-],107%
19,CCOCCCNC(=O)C(c1ccccc1)N(Cc1cccs1)C(=O)CNC(=O)c1ccccc1 (stereo not drawn),222%
20,O=C1CC2(CON=C2c2ccc(F)cc2)C(=O)N1c1ccc(F)cc1 (stereo not drawn),72.5%
21,CCOC(=O)C(=O)Nc1ccccc1C(=O)Nc1ccc(OC)cc1,101%
22,CCC(C)[C@H](NC(=O)N1CCCC1)C(=O)OC (stereo partly drawn),117%

row,Compound,binding response (% of control)
1,COc1ccc(C)cc1S(=O)(=O)N(CC(=O)O)c1ccc(F)cc1,102%
2,CCOC(=O)C1=C(c2ccccc2)OC(N)=C(C#N)C1C(C)C (stereo not drawn),109%
3,CS(=O)(=O)N1CCCC(C(=O)NCCc2ccccc2)C1 (stereo not drawn),71.4%
4,O=C(NC1(C(F)(F)F)C(=O)Nc2c1c(=O)[nH]c(=O)n2Cc1ccccc1)c1ccc(Cl)cc1 (stereo not drawn),108%
5,COC(=O)CCN(c1ccccc1)S(=O)(=O)c1ccc(OC)cc1,38.5%
6,CNC(=O)c1c(N)sc2c1CCCCC2,60.7%
7,COC(=O)c1ccccc1NC(=S)NC(=O)COc1ccc(C(C)C)cc1,284%
8,CCNC(=S)NNC(=O)Nc1ccccc1,89.6%
9,COC(=O)c1cn(NC(=O)C2COc3ccccc3O2)c(=O)c2ccccc12 (stereo not drawn),40.7%
10,O=C(COc1ccc2ccccc2c1)Nc1cccc2cccnc12,110%
11,COc1ccc(NC(=O)CCNS(=O)(=O)c2ccc(Br)s2)cc1,110%
12,Cc1ccc(S(=O)(=O)N2CC3(C)CN(S(=O)(=O)c4ccc(C)cc4)CC(C)(C2)C3=O)cc1,103%
13,Cc1cc(C)nc(SCC(=O)Nc2ncc3c(n2)CC(C)(C)CC3=O)n1,62.4%
14,Cc1cc(NC(=O)Cn2c(=O)c3c(ncn3CCC(C)C)n(Cc3ccccc3)c2=O)no1,106%
15,O=c1c(Cc2ccc(Cl)cc2Cl)c(O)ccn1Cc1ccc(Cl)cc1,97.7%
16,CCOc1c2ccc(C(=O)NCc3ccc(OC)cc3)cc2nn1CCOC,92.2%
17,O=C(Nc1cccnc1)C1CCCN1S(=O)(=O)c1ccc(Cl)c(Cl)c1 (stereo not drawn),114%
18,COc1ccccc1CNc1ccc(C(=O)O)cc1,121%
19,COc1ccc(OC)c(C2C(C#N)=C(N)Oc3c2c(C)nn3-c2cccc(Cl)c2)c1 (stereo not drawn),96.4%
20,Cc1ccc2c(CN3CCN(CCO)CC3)cc(=O)oc2c1C,111%
21,CCN1CCCC1CNC(=O)C(NC(=O)C1CCC(C)CC1)C(C)C (stereo not drawn),107%
22,O=C(CN1C(=O)S/C(=C/c2cccs2)C1=O)N1CCOCC1,99.9%

row,Compound,binding response (% of control)
1,CCOCCCNC(=O)C(c1ccc(Cl)cc1)N(Cc1cccs1)C(=O)CNC(C)=O (stereo not drawn),90%
2,Cc1ccc(-c2cnc(N)n2C)cc1C,94.5%
3,CCc1ccc(OC)c(S(=O)(=O)NCCOc2ccccc2)c1,41.2%
4,Fc1ccc(CNC(=S)Nc2ccccc2Cl)cc1,-28%
5,COC(=O)CCC(=O)Nc1cccc(C(=O)Nc2cccc(Cl)c2)c1,100%
6,Cc1ccc(NC(=O)c2cc(-n3cnnc3)ccc2Cl)cc1,100%
7,CC1(C)CC(=O)C(C(=S)Nc2ccccc2)=C(NCCN2CCOCC2)C1,118%
8,Cc1ccc(Cn2ncn3c(cc4ccccc43)c2=O)cc1,87.2%
9,O=C(NCc1ccco1)C1CCN(S(=O)(=O)N2CCC3(CC2)OCCO3)CC1,45.9%
10,CCOc1ccc(C2NC(=O)c3sc(=S)n(-c4ccccc4)c3N2)cc1 (stereo not drawn),87.5%
11,Cc1ccccc1-n1nc(C)c2cc(C(=O)N3CCN(S(=O)(=O)c4ccc(Cl)cc4)CC3)sc21,94.8%
12,O=C(Nc1cccc(C(F)(F)F)c1)c1cc2c(s1)-c1ccccc1OC2,119%
13,COc1ccc2cnnc(SCC(=O)Nc3ccccc3)c2c1OC,118%
14,CCCCN(CC(=O)Nc1c(C)cccc1CC)C(=O)SCC,101%
15,Cc1ccc(C)c(Cn2nnc3c(=O)[nH]c(C4CCCN(C(=O)C5CCCCC5)C4)nc32)c1 (stereo not drawn),109%
16,COC(=O)c1cc(OC)c(OC)cc1NC(=O)CCC1CCCC1,107%
17,COc1ccc(CC(=O)OCc2cc3ccccc3[nH]c2=O)cc1,90.7%
18,Cc1cc(NC(=O)c2cnn3c(C(F)(F)F)cc(-c4ccccc4)nc23)no1,103%
19,O=C(CN1C(=O)C2C3C=CC(C3)C2C1=O)Nc1cccc2c1CCCC2 (stereo not drawn),187%
20,Nc1c2c(nc3ccn(Cc4ccccc4)c(=O)c13)CCC2,72.4%
21,COC(=O)CSc1nnnn1-c1cccc2ccccc12,106%
22,CN(CCCC(=O)NCc1ccco1)S(=O)(=O)c1ccccc1,98.9%

row,Compound,binding response (% of control)
1,Fc1ccccc1OCCSc1nnnn1-c1ccccc1,25.6%
2,O=C(c1ccco1)N1CCC(c2nc(-c3ccc(F)cc3)no2)CC1,75.6%
3,COc1ccc(-c2nc(-c3cccs3)c(-c3cccs3)[nH]2)cc1O,102%
4,Cc1cccc(NC(=S)NC2CC3CCC(C2)N3Cc2ccco2)c1 (stereo not drawn),113%
5,CC(NC(=O)Nc1ccc(F)cc1F)c1ccncc1 (stereo not drawn),70.2%
6,CCOc1ccc(-c2c(C(=O)N/N=C/c3ccccc3)nnn2-c2nonc2N)cc1,91.3%
7,CCCN(CCC)CCOc1cc(C)ccc1C(C)C,116%
8,CC(C)C(CC(=O)NCc1ccco1)c1ccco1 (stereo not drawn),172%
9,CCOc1ccc(NC(=O)CSc2nc3ccccc3c(=O)n2CCNC(C)=O)cc1,97.9%
10,O=C(NN=C1CCCCC1)c1ccccc1OCc1ccc(F)cc1,118%
11,Cc1nc2ccccc2c(=O)n1NC(=O)COc1ccccc1,103%
12,CC(C)(C)NC(=O)c1ccc2nsnc2c1,141%
13,O=C(Nc1nc(N2C(=O)c3ccccc3C2=O)n(-c2ccccc2)n1)c1ccccc1,-19.9%
14,Cn1c(Cl)cnc1C(O)c1ccccc1 (stereo not drawn),105%
15,Cc1c(Br)c(C(F)(F)F)nn1CC(=O)N1CCCC1,99.7%
16,CCOC(=O)c1[nH]nc(-c2cc(CC)c(O)cc2O)c1-c1cscn1,56.9%
17,CC(=O)N(c1ccc(C(C)C)cc1)C1C=CS(=O)(=O)C1 (stereo not drawn),103%
18,CCCCC(=O)Nc1nc(C)c(-c2csc(Nc3cc(Cl)ccc3OC)n2)s1,148%
19,COc1cccc(OC)c1C(=O)Nc1ccc(NC(=O)c2ccco2)cc1,112%
20,CCOC(=O)C1=C(c2ccccc2)NC(=O)NC1c1ccc(OCC#N)c(OC)c1 (stereo not drawn),119%
21,CCOC(=O)C1Cn2c(nc3c(c2=O)C2(CCCC2)Cc2ccccc2-3)S1 (stereo not drawn),102%
22,CCOC(=O)N1CCC(NC(=O)CCCN2C(=O)CSc3ncccc32)CC1,353%
